ALDH1A1 block – blocks purified human ALDH1A1 activity | 220,000 compounds, 7.3% hits | AID 1030 | Purified ALDH1A1, NADH fluorescence, propionaldehyde substrate | Potency, µM (titrated, usually from 75.3 µM), without a hit: top-dose activity, negative = inhibition, most hits filed as inhibitors | P00352;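 further: plate controls were no enzyme wells and a reference inhibitor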
Target sequence (P00352 whole entry, looked up): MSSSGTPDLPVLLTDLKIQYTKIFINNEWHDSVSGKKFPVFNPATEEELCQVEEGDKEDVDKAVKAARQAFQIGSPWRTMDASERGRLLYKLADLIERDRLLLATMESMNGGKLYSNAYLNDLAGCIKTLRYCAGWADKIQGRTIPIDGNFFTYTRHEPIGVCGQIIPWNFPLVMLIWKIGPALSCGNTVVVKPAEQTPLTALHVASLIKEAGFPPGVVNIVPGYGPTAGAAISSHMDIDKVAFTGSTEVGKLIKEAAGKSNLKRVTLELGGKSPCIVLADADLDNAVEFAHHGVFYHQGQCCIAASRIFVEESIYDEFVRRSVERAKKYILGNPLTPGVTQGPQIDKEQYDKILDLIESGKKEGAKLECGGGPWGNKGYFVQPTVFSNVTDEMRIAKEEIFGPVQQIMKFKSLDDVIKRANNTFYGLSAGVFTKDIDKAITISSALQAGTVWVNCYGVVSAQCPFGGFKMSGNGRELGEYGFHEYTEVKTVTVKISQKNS
HPGD inh – HPGD (human) dehydrogenase inhibition; P15428; purified HPGD, NADH fluorescence kinetic, PGE2 substrate; Potency, µM, inactives show at the top dose activity change, negative = inhibition, hits mostly inhibitors; 150,000 compounds, 4.3% hits
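20 nM HPGD preincubated 15 min at room temperature with compound in 50 mM Tris-HCl pH 8, 0.01% Tween 20. Started with 1 mM NAD+ and 30 uM prostaglandin E2; NADH fluorescence (360/450 nm) read 5 times over 30-s intervals, last minus first.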
KinaseGlo FLuc – counter-screen: inhibitors of Kinase-Glo firefly luciferase; 200,000 compounds, 0.28% hits; Potency, µM (titrated, usually from 38.3 µM), without a hit: top-dose activity change, negative = inhibition, actives largely listed as inhibitors; Q27757; Kinase-Glo luciferase, ATP luminescence, 8 min; active means well fitted curve in the direction sought with a large enough effect; inconclusive means small, poorly fitted or top-dose-only effect, or another doubt; inactive means no such curve, though single readings can be large; an effect the other way counts as inactive or inconclusive; further: nearly all actives have a fitted effect of over 60% in size
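Compound is pinned into ATP-containing buffer (10 uM ATP, imidazole pH 7.2, 7 mM MgCl2). Kinase-Glo luciferase reagent is then added. Light output is recorded following an 8-min room-temperature incubation.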
IMPase Li cell – IMPase inhibition in cells with lithium potentiation | CHO-M1 cells, IP1 TR-FRET (IP-One), carbachol + lithium | AID 1457 | Potency, µM (titrated, usually from 59.4 µM), without a hit: at the highest dose activity, negative = IMPase inhibition, most hits filed as inhibitors | 210,000 compounds, 0.35% hits; active means well fitted curve in the direction sought with a large enough effect; inconclusive means small, poorly fitted or top-dose-only effect, or another doubt; inactive means no such curve, though single readings can be large; an effect the other way counts as inactive or inconclusive;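 further: IP1 builds up when IMPase is blocked and the TR-FRET signal falls; plate controls were basal vehicle for no effect and high inhibitor control for full effect; nearly all actives have a fitted effect of over 50% in size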
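Concentration–response in CHO-M1 cells, lithium-potentiated; 30 min at 37C. IP1 detected by competitive TR-FRET after 10 min lysis at RT. Hill-fitted AC50.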
Lamin A splicing – LMNA splicing modulation. AID 1487. Potency, µM (titrated, usually from 46.1 µM), without a hit: top-dose ratio change, negative = inhibition, usual class: inhibitors. 200,000 compounds, 0.01% hits. HeLa LMNA splicing GFP/RFP minigene ratio, 48 h; active means well fitted inhibition curve with a large enough effect in the signal ratio, with a control signal flat, not every such curve was filed as active; inconclusive means small, poorly fitted or top-dose-only effect, or effect the other way, or a change in a side signal; the % refers to the signal ratio
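Read-out is the ratio of GFP to DsRed2 object intensity, acquired by 488 nm laser-scanning cytometry on HeLa lamin A-EGFP minigene reporter cells. Compound incubation 48 hrs at 37 °C in Opti-MEM with 2% FBS; DMSO 0.5% final.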
An asterisk follows results filed as active; u = inconclusive; x = no result shown; [ ] = another dose, or the depositor's remark. This is a sample that favours compounds with a hit; in the whole collection about 9% have one here. Unless noted, the call rests on the fitted dose curve; in most records, active means well fitted inhibition curve with a large enough effect (not every such curve was filed as active); inconclusive means small, poorly fitted or top-dose-only effect, or another doubt; inactive means no such curve, though single readings can be large or run the other way. Unless noted, on the % scale 0 is the no-effect control and ±100 the full control effect; potency means the concentration at half of the fitted maximal effect.

SMILES	ALDH1A1 block	HPGD inh	KinaseGlo FLuc	IMPase Li cell	Lamin A splicing
CS(=O)(=O)N(Cc1ccc(C(=O)NCCSCc2ccco2)cc1)c1ccccc1	14%	u	14%	18%[38.3 µM]	11%
CCOC(=O)C1CCN(C(C)=C2C(=O)c3ccccc3C2=O)CC1	18µM*	-13%	-1%	24%[38.3 µM]	-7%
Cc1cccc(C(=O)N/N=C/c2ccc3c(c2)OCO3)n1	0%	u	-8%	-11%[38.3 µM]	-3%
Cc1cccc(NC(=O)Cn2cnc3c(oc4nc5c(cc43)COC(C)(C)C5)c2=O)c1	4%	-18%	2%	-17%	-9%
Cc1c(C(=O)N/N=C/c2ccncc2)no[n+]1[O-]	-9%	x	-13%	5%	17%[46 µM]
C=CS(=O)(=O)c1sc(Cl)c(N2CCOCC2)c1[N+](=O)[O-]	0.22µM*	x	-1%	20%	u
S=c1[nH]nc(CSc2nc3ccccc3s2)n1C1CCCCC1	3.2µM*	7.1µM*	-5%	10%[38.3 µM]	u
Fc1cccc(/C=C2\CCCC3=C2NC(=S)NC3c2cccc(F)c2)c1 (centres undefined)	0.79µM*	x	x	x	x
COc1cc(OC)cc(-c2nnc(SCC(=O)N3CCCCC3)o2)c1	-14%	25µM*	-1%	27%[38.3 µM]	-14%
O=[N+]([O-])c1cccc(-c2nc(Oc3ccc(Cl)cc3)c3ccccc3n2)c1	u	25µM*	-10%	0%	u
C/C(=N\Nc1cccc2cccnc12)c1ccc(N)cc1	8.9µM*	x	0%	7%	-26%[46 µM]
CCCCCCC(=O)N(O)C1CC(=O)N(Cc2ccccc2)C1=O (centres undefined)	3.5µM*	18µM*	4%	11%[38.3 µM]	u
CCCCn1c(=O)nc2n(-c3ccc(OC)cc3)c3ccccc3cc-2c1=O	8.9µM*	x	3%	u	x
CS(=O)(=O)N(CC(=O)NCc1ccccc1)Cc1ccc(Cl)cc1	8%	-2%	-2%	25%[38.3 µM]	11%
Cc1cccc(NC(=O)C2CCN(S(=O)(=O)c3ccc4c(c3)CCCC(=O)N4)CC2)c1	x	x	x	x	1%[46 µM]
O=C(c1sc2ccccc2c1Cl)N1CCN(c2ccc(F)cc2)CC1	u	-23%	1%	10%[38.3 µM]	-3%
COc1cc(N2CCCC2)ccc1C=O	13µM*	x	3%	-1%	7%[46 µM]
COc1ccc(-c2noc(CCC(=O)N3CCN(Cc4ccccc4)CC3)n2)cc1	u	-5%	-4%	13%[38.3 µM]	-1%
COCCNC(=O)CN(C(=O)CCC(=O)Nc1ccccn1)c1ccccc1F	17%	x	3%	8%	x
Cc1cc(C(F)(F)F)nn1Cc1ccc(C(=O)NCc2ccco2)o1	18µM*	u	0%	14%[38.3 µM]	15%
Cc1ccc(N/N=C/c2ccc(N3CCOCC3)cc2)cc1C	u	u	-3%	18%[38.3 µM]	7%
CCCCc1nc(S(=O)(=O)c2ccc(Cl)cc2)c(N2CCOCC2)o1	u	-4%	2%	5%	-2%
CC1CC(C)CN(S(=O)(=O)c2ccc(NC(=S)NC(=O)c3ccccc3)cc2)C1 (centres undefined)	-4%	-27%	-1%	-5%	4%
Cc1ccccc1C(=O)N1CCN(c2ncnc3c2cnn3-c2ccccc2)CC1	7.9µM*	-4%	-4%	14%[38.3 µM]	u
CC(=O)n1cc([C@H]2C=C(C(=O)O)O[C@@H](OCCCCO)C2)c2ccccc21	u	x	x	-2%	x
SMILES	ALDH1A1 block	HPGD inh	KinaseGlo FLuc	IMPase Li cell	Lamin A splicing
O=c1c([N+](=O)[O-])c(NCCN2CCCCCC2)c2ccccc2n1-c1ccccc1	4µM*	-10%	-6%	7%	-3%
CCSc1nnc(NC(=O)c2nn(C(C)C)c(=O)c3ccccc23)s1	25µM*	-16%	1%	1%	-10%
Cc1ccc(S(=O)(=O)CCC(=O)c2ccc(O)cc2O)cc1	0.28µM*	-22%	-1%	13%[38.3 µM]	u
CS(=O)(=O)N1CCC(C(=O)NCc2ccccc2)CC1	6%	x	0%	-3%	19%[46 µM]
Cc1c2c(nc3nc4ccccc4n13)CC(C)(C)CC2=O	-2%	-13%	-1%	7%[38.3 µM]	-2%
Cc1cc(=O)[nH]c(SCC(=O)NCC2CCCCC2)c1C#N	-16%	x	0%	1%	-16%[46 µM]
Clc1cccc(N/N=C/c2ccc(N3CCOCC3)s2)c1	11µM*	-29%	1%	6%	10%
C=CC(=O)CC	2µM*	-2%	x	2%	x
CCN(CC)S(=O)(=O)c1ccc(OCC(=O)NC2CCS(=O)(=O)C2)c([N+](=O)[O-])c1 (centres undefined)	14µM*	x	4%	-1%	-9%[46 µM]
COc1ccc(CC(=O)OCC(=O)Nc2ncc(Cl)cc2Cl)cc1	3%	-5%	-6%	-8%[38.3 µM]	9%
O=C(COC(=O)c1cc([N+](=O)[O-])ccc1NCCO)c1ccccc1	25µM*	-19%	-3%	-2%	-6%
Nc1ccnc(Oc2ccc(F)cc2)c1	4%	-12%	-2%	0%	-6%
O=C(c1ccc(F)cc1)N1CCCCC(Sc2nnc3ccccn23)C1=O (centres undefined)	0%	-10%	-3%	-7%[38.3 µM]	9%
OCCN1CCN(C(=S)c2ccc(Br)cc2)CC1	6%	-9%	-2%	6%[38.3 µM]	3%
O=c1c(CN2CCN(Cc3ccccc3)CC2)coc2ccc(Cl)cc12	8.9µM*	-8%	0%	23%[38.3 µM]	6%
N#Cc1ccc(CSc2nnc(NC(=O)c3ccc4ncsc4c3)s2)cc1	u	x	3%	7.9µM*	x
CC1CCN(C(=O)c2cc(F)c(F)cc2Cl)CC1	3%	13µM*	2%	-1%	-9%
CC1CCCCN1C(=O)CSc1nc2cc3c(cc2c(=O)n1Cc1ccc2c(c1)OCO2)OCO3 (centres undefined)	22µM*	-27%	2%	37%[38.3 µM]	1%
O=[N+]([O-])c1ccc(Cl)c(-c2ccc(/C=N/c3c(-c4ccco4)nc4ccccn34)o2)c1	1%	3%	-2%	8%[38.3 µM]	6%
O=C(O)c1ccccc1SC1CC(=O)N(c2ccc3c(c2)OCO3)C1=O (centres undefined)	1.3µM*	x	5%	-5%	u
O=C(NCc1ccccn1)C1C2C=CC(C2)C1C(=O)Nc1ccc(F)cc1 (centres undefined)	10%	16µM*	1%	5%	-4%
CC(C)=CC1C(CO)C1(C)C (centres undefined)	8%	-4%	2%	-4%	-4%
COc1ccc(CCNC(=O)COC(=O)Cn2cnc3ccccc32)cc1OC	u	x	5%	-4%	-8%[46 µM]
COc1ccc(OC)c(S(=O)(=O)Nc2ccc(O)c3ccccc23)c1	3.5µM*	3.2µM*	5%	36%	u
Cc1ccc(S(=O)(=O)Nc2cc(-c3nn(C)c(=O)c4ccccc34)ccc2N2CCOCC2)cc1	22µM*	u	0%	27%[38.3 µM]	u
CCCCOC(=O)c1ccc(NC(=O)C2CCCO2)cc1 (centres undefined)	-15%	-30%	0%	12%[38.3 µM]	2%
CC(O)Cc1cn(CC(=O)N2CCN(C(=O)OC(C)(C)C)CC2)nn1 (centres undefined)	1%	x	x	-2%	x
CCOc1ccc(/C=C/C(=O)Nc2ccc(OC)cc2[N+](=O)[O-])cc1	5%	-12%	-1%	-8%[38.3 µM]	10%
